# Assay results as given in PubChem BioAssay (NCI).
# About 83,000 compounds went through this panel and 20% of them were active in at least one assay; those are over-represented in the sample as a whole.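 Cells were grown in 96-well plates and exposed to the test compound at a single concentration for 48 hours; results are reported as percent growth, with values below 10 considered active.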 A number with no mark means an inactive call. Active and inactive are the calls of the source.
# System: NCI-H322M lung
# Assay: NCI-60 one-dose screen, 48 h (100 = growth as untreated, 0 = no growth, -100 = all killed)
# Conditions: 10 µM unless noted
row,Structure (SMILES),growth
1,COc1ccc(/C=C/C(=O)/C=C(/C=C/c2ccc(OC)c(OC)c2)OB(F)F)cc1OC,103%
2,COc1cc(/C=C/C(=O)/C=C/c2cc3ccc(Cl)cc3[nH]c2=O)ccc1O,92.2%
3,CCCCn1c(=O)c(/C=C/C(=O)/C=C/c2cc3ccccc3n(CCCC)c2=O)cc2ccccc21,49.6%
4,COc1ccc(-c2nc(C#N)c(NCC(c3ccco3)N3CCCC3)o2)cc1 (stereo not drawn),43.3%
5,N#C/C(=C/c1ccc(O)c([N+](=O)[O-])c1)c1nc(-c2ccc([N+](=O)[O-])cc2)cs1,52.8%
6,C=C1C(=O)O[C@H]2[C@H]1CC/C(COC(=O)CCCCC(=O)OC/C1=C/CC[C@@]3(C)O[C@H]3[C@H]3OC(=O)C(=C)[C@@H]3CC1)=C\CC[C@@]1(C)O[C@@H]21,105%
7,CCOC(=O)c1c(C(F)(F)F)n([O-])c2ccc(Cl)cc2[n+]1=O,6.75% (active)
8,COc1ccc(-c2nc(C#N)c(NCC(c3ccc(Cl)cc3)N3CCCCC3)o2)cc1 (stereo not drawn),83.7%
9,O=CN1N=C(c2ccc(Cl)cc2)CC1c1cccc(Nc2ccnc3cc(C(F)(F)F)ccc23)c1 (stereo not drawn),82.4%
10,O=C(CCCCCCCCC(=O)Nc1cccc(C2=NCCN2)c1)Nc1cccc(C2=NCCN2)c1,105%
11,CCOC(=O)C1CCN(S(=O)(=O)/N=C2/NC(=O)NC2=C(Cl)Cl)CC1,31.1%
12,S=c1ssnc1-c1cc2ccccc2o1,91.8%
13,NS(=O)(=O)c1ccc(C2C3=C(CCCC3=O)OC3=C2C(=O)c2ccccc2C3=O)cc1 (stereo not drawn),6.58% (active)
14,C=C1C(=O)O[C@H]2[C@H]1CCC(/C=N/c1ncc(Br)cc1N)=C\CC[C@@]1(C)O[C@@H]21,85.3%
15,C#Cc1ccccc1NC(=O)c1sc2nc3c(cc2c1N)CCCCC3,101%
16,NS(=O)(=O)c1ccc(-n2nc(-c3ccccc3)ccc2=O)cc1,115%
17,COc1ccc(-c2nnc(N3CCN(C(=O)CN4CCN(c5ccc(OC)cc5)CC4)CC3)nc2-c2ccc(OC)cc2)cc1,32.6%

row,Structure (SMILES),growth
1,N#Cc1ccc(Oc2ccc3ccc(=O)oc3c2)cc1,111%
2,CC1CCCN(CCCCCOc2ccc3oc4ccccc4c(=O)c3c2)C1 (stereo not drawn),76.9%
3,CS(=O)(=O)O[C@@H]1C(=O)N(c2cc3c4ccccc4ccc3c3ccccc23)[C@H]1c1ccc(F)cn1,67%
4,C=C1C(=O)O[C@H]2[C@H]1CC/C(C=Nc1c(N)cc(F)cc1Br)=C\CC[C@@]1(C)O[C@@H]21,97.7%
5,Cc1ccc(SC2c3ccc(C)cc3Oc3nc(N)c(C#N)c(N)c32)cc1 (stereo not drawn),104%
6,O=C(Nc1nccs1)c1noc2ccccc12,92%
7,C=C(C)[C@@H]1CC[C@]2(C(=O)OCCCC[P+](c3ccccc3)(c3ccccc3)c3ccccc3)CC[C@]3(C)[C@H](CC[C@@H]4[C@@]5(C)CC[C@H](OC(=O)C(Cl)Cl)C(C)(C)[C@@H]5CC[C@]43C)[C@@H]12,2.79% (active)
8,Cc1cc2ccccc2c[n+]1CC(=O)c1ccc(-c2ccccc2)cc1,78.3%
9,O=C1Nc2ccc(Cl)cc2/C1=N/c1nc(-c2ccc(F)cc2)cs1,65.7%
10,COc1cc(/C=N/Nc2nc(-c3ccc(F)cc3)c(C#N)c(N3CCOCC3)n2)ccc1O,97.4%
11,C=C(C)[C@@H]1CC[C@]2(C(=O)N=C=S)CC[C@]3(C)[C@H](CC[C@@H]4[C@@]5(C)CCC(=O)C(C)(C)[C@@H]5CC[C@]43C)[C@@H]12,42.8%
12,CC1(C)[C@@H](O)CC[C@]2(C)[C@H]3CC[C@@H]4[C@H]5[C@H](c6cn(-c7ccccc7)nn6)CC[C@]5(CO)CC[C@@]4(C)[C@]3(C)CC[C@@H]12,79.7%
13,COc1cc(/C=C/C(=O)c2ccc(NC(=O)CSc3nnc(-c4cc(OC)c(OC)c(OC)c4)n3-c3ccccc3)cc2)cc(OC)c1OC,64.5%
14,O=c1c2ccccc2n(CC(O)CN2CCCC2)c2c(Br)cccc12 (stereo not drawn),110%
15,COc1cc(-c2cn(-c3ccc(Cl)c(Cl)c3)c(=O)[nH]2)cc(OC)c1OC,69.7%
16,COC(=O)c1ccc2c(c1)n(Cc1ccc3ccccc3c1)c[n+]2Cc1ccc2ccccc2c1,57.2%
